According to PubChem BioAssay (NCATS):
Results filed as inconclusive are left out. Entries that show only a call come without a potency. The source made the active and inactive calls. Calls come from the whole dose curve; as a rule, active = well fitted inhibition curve with a large enough effect; inconclusive = small, poorly fitted or top-dose-only effect; inactive = flat fitted curve, though single readings scatter.

Experiments:
Assay in all cases: qHTS profiling for inhibitors of Plasmodium falciparum proliferation (AID 504749); note: nearly all actives have a fitted effect of over 60% in size
Settings in all cases: P. falciparum in erythrocytes, SYBR Green DNA, 72 h; series mostly up to 28.7 µM
[1] = system: CP192
Outline: (§1)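 Readout was DNA-dye fluorescence from lysed cultures, ex 485/em 535 nm. Parasitized red cells had grown 72 h with compound; data scaled between 0.29 uM artemisinin and DMSO wells and corrected using vehicle-only plates.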

[2] = system: CP194
Outline: as §1

[3] = system: CP201
Outline: as §1

[4] = system: CP203
Outline: as §1

[5] = system: CP211
Outline: as §1

[6] = system: CP215
Outline: as §1

[7] = system: CP217
Outline: as §1

[8] = system: CP237
Outline: as §1

[9] = system: CP238
Outline: as §1

[10] = system: CP247
Outline: as §1

[11] = system: CP250
Outline: as §1

[12] = system: CP252
Outline: as §1

[13] = system: CP256
Outline: as §1

[14] = system: CP260
Outline: as §1

[15] = system: CP262
Outline: as §1

[16] = system: CP265
Outline: as §1

[17] = system: CP266
Outline: as §1

[18] = system: CP268
Outline: as §1

[19] = system: CP269
Outline: as §1

[20] = system: CP286
Outline: as §1
Potency is the fitted concentration of half-maximal effect.

Row | Structure (SMILES) | Potency [1] | Potency [2] | Potency [3] | Potency [4] | Potency [5] | Potency [6] | Potency [7] | Potency [8] | Potency [9] | Potency [10] | Potency [11] | Potency [12] | Potency [13] | Potency [14] | Potency [15] | Potency [16] | Potency [17] | Potency [18] | Potency [19] | Potency [20]
1 | CCNC(=O)N1CCN(CCCC(c2ccc(F)cc2)c2ccc(F)cc2)CC1 | 7.57 µM (active) | 7.57 µM (active) | 7.57 µM (active) | 6.75 µM (active) | 5.36 µM (active) | 4.26 µM (active) | 1.12 µM (active) | 2.51 µM (active) | 3.16 µM (active) | 1 µM (active) | 1 µM (active) | 3.98 µM (active) | 0.794 µM (active) | 3.16 µM (active) | 3.01 µM (active) | 0.794 µM (active) | 6.01 µM (active) | 2.39 µM (active) | 5.36 µM (active) | 2.24 µM (active)
2 | CC(=O)[C@@]1(O)CC[C@H]2[C@@H]3CCC4=CC(=O)CC[C@]4(C)[C@H]3CC[C@@]21C | inactive | inactive | inactive | inactive | inactive | inactive | inactive | inactive | inactive | inactive | inactive | inactive | inactive | inactive | inactive | inactive | inactive | inactive | inactive | inactive
3 | CCCN(CCC)CCc1cccc2c1CC(=O)N2 | inactive | inactive | inactive | inactive | inactive | inactive | inactive | inactive | inactive | inactive | inactive | inactive | inactive | inactive | inactive | inactive | inactive | inactive | inactive | inactive
4 | CSc1ccc(C(=O)c2[nH]c(=O)[nH]c2C)cc1 | inactive | inactive | inactive | inactive | inactive | inactive | inactive | inactive | inactive | inactive | inactive | inactive | inactive | inactive | inactive | inactive | inactive | inactive | inactive | inactive
5 | CNC1(C)C2CCC(C2)C1(C)C (stereo not given) | inactive | inactive | inactive | inactive | inactive | inactive | inactive | 7.94 µM (active) | inactive | inactive | inactive | inactive | inactive | inactive | inactive | inactive | inactive | inactive | inactive | inactive
6 | NC/C=C/C(=O)O | inactive | inactive | inactive | inactive | inactive | inactive | inactive | inactive | inactive | inactive | inactive | inactive | inactive | inactive | inactive | inactive | inactive | inactive | inactive | inactive
7 | C[N+](C)(C)CCOC(=O)CCC(=O)OCC[N+](C)(C)C | inactive | inactive | inactive | inactive | inactive | inactive | inactive | inactive | inactive | inactive | inactive | inactive | inactive | inactive | inactive | inactive | inactive | inactive | inactive | inactive
8 | O=C(O)CCCCCCCC(=O)O | inactive | inactive | inactive | inactive | inactive | inactive | inactive | inactive | inactive | inactive | inactive | inactive | inactive | inactive | inactive | inactive | inactive | inactive | inactive | inactive
9 | CC(=O)Nc1nnc(S(N)(=O)=O)s1 | inactive | inactive | inactive | inactive | inactive | inactive | inactive | inactive | inactive | inactive | inactive | inactive | inactive | inactive | inactive | inactive | inactive | inactive | inactive | inactive
10 | Nc1nc(N)c2nc(-c3ccccc3)c(N)nc2n1 | inactive | inactive | inactive | inactive | inactive | inactive | inactive | inactive | inactive | inactive | inactive | inactive | inactive | inactive | inactive | inactive | inactive | inactive | inactive | inactive
11 | O=C(O)CP(=O)(O)O | inactive | inactive | inactive | inactive | inactive | inactive | inactive | inactive | inactive | inactive | inactive | inactive | inactive | inactive | inactive | inactive | inactive | inactive | inactive | inactive
12 | CCCCNC(=O)NS(=O)(=O)c1ccc(C)cc1 | inactive | inactive | inactive | inactive | inactive | inactive | inactive | inactive | inactive | inactive | inactive | inactive | inactive | inactive | inactive | inactive | inactive | inactive | inactive | inactive
13 | NC(=O)c1cn(Cc2c(F)cccc2F)nn1 | inactive | inactive | inactive | inactive | inactive | inactive | inactive | inactive | inactive | inactive | inactive | inactive | inactive | inactive | inactive | inactive | inactive | inactive | inactive | inactive
